In all, about 340,000 compounds went through this assay and about 2,100 (0.62%) were called active.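 The calls were made as follows: active = first-screen hits whose inhibition reached a set limit at any dose in the follow-up dose series; inconclusive = inhibition above the set first-screen limit but never retested; inactive = the rest.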 These entries were drawn from the full list. Measured potencies and affinities stand elsewhere.
target: Rac GTPase-activating protein 1 (Homo sapiens) (UniProt Q9H0H5); assay: blockers of MgcRacGAP-driven Rac1 GTP hydrolysis – biochemical, ADP Hunter fluorescence, primary and confirmatory, confirmation (AID 624330); settings: MgcRacGAP-stimulated Rac1 GTP hydrolysis, at 30 µM, hits give high values, GST-tagged Rac1 F28L mutant substrate;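 also: fluorescence reports GDP produced by GAP-driven GTP hydrolysis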
Sequence (Q9H0H5 whole entry, looked up): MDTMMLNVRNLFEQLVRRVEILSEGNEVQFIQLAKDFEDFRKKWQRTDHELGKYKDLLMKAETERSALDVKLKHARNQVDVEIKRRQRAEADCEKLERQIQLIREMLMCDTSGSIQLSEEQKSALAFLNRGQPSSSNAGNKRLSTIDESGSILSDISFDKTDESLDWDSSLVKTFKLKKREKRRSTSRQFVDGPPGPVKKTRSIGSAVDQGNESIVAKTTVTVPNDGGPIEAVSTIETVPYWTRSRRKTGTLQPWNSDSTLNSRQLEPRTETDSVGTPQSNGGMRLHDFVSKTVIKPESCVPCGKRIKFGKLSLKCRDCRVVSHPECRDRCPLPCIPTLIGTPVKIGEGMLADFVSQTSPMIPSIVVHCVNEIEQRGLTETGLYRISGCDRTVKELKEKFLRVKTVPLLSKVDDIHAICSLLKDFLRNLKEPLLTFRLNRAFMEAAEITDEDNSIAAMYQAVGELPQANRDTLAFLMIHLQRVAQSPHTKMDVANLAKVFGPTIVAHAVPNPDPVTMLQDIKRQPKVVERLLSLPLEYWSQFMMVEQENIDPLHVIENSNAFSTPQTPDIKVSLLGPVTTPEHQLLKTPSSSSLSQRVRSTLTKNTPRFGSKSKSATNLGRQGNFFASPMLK

inhibition, inactive:
COc1ccccc1-c1nnc(SC)n1C 7.84%
CC(=O)N1N=C(c2ccccc2)CC1c1ccc2c(c1)OCO2 (centres undefined) 13.6%
CC(C)(C)OC(=O)C[C@H]1C/C=C\C[C@@H](CC(=O)NCCO)C(=O)N[C@H](Cc2ccccc2)COC1=O 5.95%
CC1Cc2ccccc2N1S(=O)(=O)c1cnc(Cl)c(Cl)c1 (centres undefined) 6.78%
O=S(=O)(NCC(c1ccc2c(c1)OCO2)N1CCOCC1)c1ccccc1 (centres undefined) 4.31%
O=C(CCCC1=NS(=O)(=O)c2ccccc2N1)NCCc1ccc(Cl)cc1 12.4%
CN(C1CCCCC1)S(=O)(=O)c1ccc(=S)[nH]c1 16.8%
Cc1cccc(COCC(Cc2ccccc2)N2CCN(C(=O)c3cc(Cl)cc(Cl)c3)CCC2=O)c1 (centres undefined) 10.4%
Cc1noc(C)c1COc1ccc(C(=O)N2CCN(c3ccccc3O)CC2)cc1 -2.07%
O=C(Nc1nc2ccc(F)cc2s1)C1CC(=O)N(c2ccc3c(c2)OCCO3)C1 (centres undefined) 3.42%
CC(C)(C)c1ccc(NC(=O)COC(=O)C2CCCC2)cc1 6%
COc1cc(/C=N/Nc2ncnc3sc4c(c23)CCC4)ccc1O 6.14%
C(=N\Nc1ccccc1)/c1ccc(N2CCOCC2)cc1 11%
COc1ccc(/C=N/Nc2ncnc3sc4c(c23)CCCC4)cc1OC 2.22%
O=C(N/N=C/c1ccc(N2CCOCC2)cc1)c1ccccn1 3.4%
Cc1cc2ncn(S(=O)(=O)c3ccc(S(=O)(=O)N4CCCCCC4)cc3)c2cc1C -3.86%
Cn1c(SCC(=O)Nc2ccccc2Cl)nnc1C1CC1 2.31%
COc1ccc([N+](=O)[O-])cc1NS(=O)(=O)c1cc(C(=O)O)ccc1OC -0.88%
C=CCn1c(C)cc(C(=O)COC(=O)C2CC(=O)N(CCc3ccc(OC)c(OC)c3)C2)c1C (centres undefined) 2.85%
COc1ccc(C=O)cc1COc1ccc(Cl)cc1[N+](=O)[O-] 0.45%
CCCCOc1ccc(C(CC(=O)NC)C(=O)O)cc1 (centres undefined) 1.11%
Cc1ccc(NC(=O)c2ccccc2)cc1 8.58%
CN1c2ccccc2C(O)=C(C(=O)Nc2ccccc2)S1(=O)=O 5.83%
O=C(Nc1ccc(-c2ccccc2)cc1)c1ccccc1 10.2%
Cc1ccc(NC(=O)C2=C(O)c3ccccc3N(C)S2(=O)=O)cc1 10.1%
Cc1onc(-c2c(F)cccc2Cl)c1C(=O)N=C(N)N1CCCC1 4.34%
CCOC(=O)C1CCCCN1C(=O)c1oc2c(Cl)cc(C)cc2c1C (centres undefined) -3.11%
CCCCN(C)C(=O)Cc1c(OC)ccc2cc(Br)ccc12 10.7%
COc1ccc(/C=N/n2cncn2)cc1Cn1nc(C)c([N+](=O)[O-])c1C 6.36%
Cc1ccc(SCCN2CCN(CCc3ccccc3)CCC2=O)cc1 12%
COc1ccc(CN2CCN(C(c3ccc(F)cc3)c3ccc(F)cc3)CC2)c(OC)c1OC 6.11%
Cc1ccc(SCCN2CCN(C)CC2)cc1 -7.97%
CCOc1ccccc1N1CCN(Cc2ccc(OC)c(OC)c2OC)CC1 13.8%
COc1ccc(-n2c(SCC(=O)Nc3ccc(Br)cc3)nc(O)cc2=O)cc1 10.3%
O=C(c1ccc(F)cc1)N1CCCC(N2CCN(Cc3ccc4c(c3)OCO4)CC2)C1 (centres undefined) 8.04%
O=C(c1ccncc1)N1CCN(C2CCCCC2)CC1 19.7%
OCCC1CN(Cc2ccncc2)CCN1C1CCCC1 (centres undefined) 5.79%
c1ccc(CN2CCC(N3CCN(Cc4ccc5c(c4)OCO5)CC3)CC2)cc1 13.3%
COCCNC(=O)CC(c1ccccc1)c1ccccc1 10.4%
CCOc1ccc(CN(C)C(=O)CN2C(=O)NC3(CCCc4ccccc43)C2=O)cc1 (centres undefined) 13%
CC(C)(C)NC(=O)C(c1ccccn1)N(C(=O)c1csnn1)C1CCCC1 (centres undefined) 0.77%
O=C(COc1ccc(C(=O)Nc2ccc(Cl)cc2)cc1)NCc1ccccc1 8.5%
Cc1cc(/C=C2/NC(=O)N(Cc3ccccc3F)C2=O)c(C)n1-c1ccccn1 4.33%
COc1ccc(N(C)S(=O)(=O)c2cccc(C(=O)NCC(c3cccs3)N(C)C)c2)cc1 (centres undefined) 5.09%
Cc1cc(C)nc(NC(=O)/C=C/c2ccccc2Cl)c1 9.19%
Cc1cc(C)nc(NC(=O)/C=C/c2ccccc2Cl)n1 6.5%
Clc1cccc(N/N=C/c2ccc(N3CCOCC3)cc2)c1 0.9%
C(=N\n1cnnc1)/c1ccc(N2CCOCC2)s1 10.2%
C(=N\N(c1ccccc1)c1ccccc1)/c1ccc(N2CCOCC2)s1 15.3%
CCOC(=O)N/N=C\c1ccc(C)s1 3.68%
O=C(N/N=C/c1ccc(N2CCOCC2)s1)c1ccccc1Br 10%
CC(C)NC(=S)N/N=C/c1ccc(N2CCOCC2)cc1 0.94%
CC(C)(C)OC(=O)N/N=C/c1ccc(N2CCOCC2)s1 25.5%
O=C(O)c1cc(N/N=C/c2ccc(N3CCOCC3)s2)ccc1Cl 25.9%
Cc1ccccc1S(=O)(=O)N(C)C[C@@H]1OCc2ccccc2-c2c(n(C)c3ccccc23)C(=O)N([C@H](C)CO)C[C@@H]1C 14.2%
COc1ccc(Cl)cc1C(=O)NNC(=O)c1n[nH]c2ccccc12 4.94%
Cc1ccc(S(=O)(=O)/N=C(\Nc2cc(C)on2)c2ccc(Cl)cc2)cc1 8.35%
Cc1cn2c(-c3ccc(Cl)cc3)nnc2s1 -3.08%
O=C(NCc1cccnc1)C(=O)NCC1OCCCN1S(=O)(=O)c1ccc(Cl)cc1 (centres undefined) 1.54%
Cc1cc(=O)cc(C)n1-c1ccc2c(c1)nc(C)n2-c1ccccc1 2.42%
Cc1ccc(S(=O)(=O)N2CCN(C(=O)Cc3ccc4c(c3)OCCO4)CC2)cc1C 6.6%
CCCCc1ccc(NC(=S)NCCc2ccc(F)cc2)cc1 -17.2%
CCOc1ccc(-n2c(-c3ccco3)nc3c(cnn3-c3ccc(C)cc3)c2=O)cc1 2.66%
O=C(CN(Cc1ccco1)S(=O)(=O)c1ccccc1)N/N=C/c1ccccc1C(=O)O 8.11%
O=C(CN(Cc1ccco1)S(=O)(=O)c1ccccc1)N/N=C/c1cccc(O)c1 8.45%
Cc1ccc(/C=N/NC(=O)CN(Cc2ccccc2)S(=O)(=O)c2ccc3c(c2)OCCO3)cc1 2.63%
COc1ccc(/C=N/NC(=O)CN(Cc2ccccc2)S(=O)(=O)c2ccc3c(c2)OCCO3)cc1 7.2%
CN(C)CCCN=Cc1c(-c2ccccc2)[nH]n(-c2nc3ccccc3s2)c1=O 20.7%
O=C(NCc1ccc2c(c1)OCO2)Nc1cccc(Cl)c1 11.9%
COc1ccc(-c2nc3c(Br)c(N)c(Br)cc3o2)cc1 -0.217%
Clc1ccc2nc3ccccc3cc2c1 2.87%
O=C(Oc1ccc2ccc(O)cc2c1)c1ccccc1Cl 18.6%
Nc1cccc(O)c1 18.5%
Nc1ccc2cc3ccccc3cc2c1 17.6%
CCc1ccc(NC(=O)CSc2nc3ccccc3nc2N2CCCCC2)cc1 6.49%
O=C(Cc1c(F)cccc1Cl)c1ccc(O)cc1O -1.08%
Oc1ccc(/C=N/n2cnn(Cc3ccccc3Cl)c2=S)c(O)c1 8.66%
O=C(Cc1ccc(Cl)cc1)c1ccc(O)cc1 9.32%
O=C(Cc1ccc(Cl)cc1)NNc1c(F)c(F)cc(F)c1F 5.43%
CCN1C(=O)C(C(=O)c2ccccc2)SC1=S (centres undefined) 2.79%
CSc1ncnc2c1ncn2CCCN1CCN(Cc2cccc3ccccc23)CC1 18.8%
CC(=O)Nc1ccc(C(=O)OCC(=O)c2ccc(C)c([N+](=O)[O-])c2)cc1 -0.02%
O=C(Oc1ccccc1C(=O)Nc1ccccc1)c1ccc(Br)c([N+](=O)[O-])c1 14.5%
O=C(c1ccc2snnc2c1)N1CCSCC1 12.5%
COc1ccc(/C=N/N(c2ccccc2)c2ccccc2)cc1O 10.2%
CCOc1ccc(/C=N/N(C)c2ccccc2)cc1OC 8.29%
COc1cc(/C=N/N(c2ccccc2)c2ccccc2)ccc1O 21%
CN(/N=C/c1cc(Br)cc(Br)c1O)c1ccccc1 5.13%
COc1cc(/C=N/S(=O)(=O)c2ccccc2)cc(OC)c1O 9.73%
COc1ccc(OC)c(/C=N/N(C)c2ccccc2)c1 19.4%
Cc1ccc(C(=O)N2CC=C(c3ccccc3)CC2)s1 -2.79%
CCCCN(C(=O)Nc1ccc(Cl)cc1)C1CCN(C(C)=O)CC1 12.3%
Cc1cc(NC(=O)c2ccc([N+](=O)[O-])cc2Cl)ccc1NC(=O)c1ccco1 5.16%
C=CCc1cccc(C=Nc2ccc(Br)cc2)c1O 2.02%
Cc1cccc(N=Cc2ccccc2O)c1C 6.78%
Cc1ccc(N=Cc2cccc(O)c2O)c(C)c1 27.7%
C=CCc1cccc(/C=N/c2ncccc2O)c1O 15.7%
Oc1ccccc1C=Nc1cccc2ccccc12 12.9%
Cc1ccccc1N=Cc1cccc(O)c1O 12.1%
